# Results taken from PubChem BioAssay (NCATS).
# Values joined by “and” are separate entries in the source; they are usually repeats but may differ in a detail not shown here. Equal entries are not always repeated. Unmarked numbers belong to inactive results. Records with an inconclusive call do not appear. Entries that show only a call come without a potency. Active and inactive are the calls of the source. Unless noted, calls follow the shape of the dose curve; as a rule, active = well fitted curve in the direction sought with a large enough effect; inconclusive = small, poorly fitted or top-dose-only effect, or another doubt; inactive = no such curve, though single readings can be large; an effect the other way counts as inactive or inconclusive.
# How the values were obtained:
# MKL-2 = assay: qHTS assay to identify novel small-molecules to repurpose for Merkel cell carcinoma treatment (AID 1296009); conditions: MCC and control cell lines, CellTiter-Glo viability, 72 h; series mostly up to 46 µM; also: nearly all actives have a fitted effect of over 60% in size; also: potency is read from the fitted curve at half-maximal effect
# Procedure, shortened: (§1)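 Cell viability measured by CellTiter-Glo following 72 hr compound treatment at 37 degree celsius, with NPC and MIPE libraries tested in 8- and 11-point concentration series.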
# UISO = assay: as above; conditions: MCC and control cell lines, CellTiter-Glo viability, 72 h; series mostly up to 46 µM
# Procedure, shortened: as §1
# WaGa = assay: as above; conditions: MCC and control cell lines, CellTiter-Glo viability, 72 h; series mostly up to 46 µM
# Procedure, shortened: as §1
# C33A = assay: Primary qHTS to identify gynecologic anti-cancer compounds using libraries of approved drugs and bioactive compounds (AID 1345084); conditions: Gynecologic cancer cell panel viability, ATPlite luminescence, 48 h; series mostly up to 57.5 µM; also: nearly all actives have a fitted effect of over 55% in size
# Procedure, shortened: (§2)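 Cells, 1,000 per well, plated 16 h, then exposed 48 h at 37 C to compounds. Viability by ATPlite luminescence after 15 min at room temperature.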
# CAOV3 = assay: as above; conditions: Gynecologic cancer cell panel viability, ATPlite luminescence, 48 h; series mostly up to 57.5 µM
# Procedure, shortened: as §2
# CASKI = assay: as above; conditions: Gynecologic cancer cell panel viability, ATPlite luminescence, 48 h; series mostly up to 57.5 µM
# Procedure, shortened: as §2
# Es-2 = assay: as above; conditions: Gynecologic cancer cell panel viability, ATPlite luminescence, 48 h; series mostly up to 57.5 µM
# Procedure, shortened: as §2
# HeLa = assay: as above; conditions: Gynecologic cancer cell panel viability, ATPlite luminescence, 48 h; series mostly up to 57.5 µM
# Procedure, shortened: as §2
# Hek293T = assay: as above; conditions: Gynecologic cancer cell panel viability, ATPlite luminescence, 48 h, control line for the selectivity index; series mostly up to 57.5 µM
# Procedure, shortened: as §2
# JEG-3 = assay: as above; conditions: Gynecologic cancer cell panel viability, ATPlite luminescence, 48 h; series mostly up to 57.5 µM
# Procedure, shortened: as §2
# OV90 = assay: as above; conditions: Gynecologic cancer cell panel viability, ATPlite luminescence, 48 h; series mostly up to 57.5 µM
# Procedure, shortened: as §2
# PA-1 = assay: as above; conditions: Gynecologic cancer cell panel viability, ATPlite luminescence, 48 h; series mostly up to 57.5 µM
# Procedure, shortened: as §2
# SKOV3 = assay: as above; conditions: Gynecologic cancer cell panel viability, ATPlite luminescence, 48 h; series mostly up to 57.5 µM
# Procedure, shortened: as §2
# Tov-21-G = assay: as above; conditions: Gynecologic cancer cell panel viability, ATPlite luminescence, 48 h; series mostly up to 57.5 µM
# Procedure, shortened: as §2
# Tov112D = assay: as above; conditions: Gynecologic cancer cell panel viability, ATPlite luminescence, 48 h; series mostly up to 57.5 µM
# Procedure, shortened: as §2
# [1] = Drug repurposing screens with cells derived from glioblastoma tumor samples (AID 1345199); conditions: GBM patient neurospheres viability, ATP luminescence, 48 h; also: nearly all actives have a fitted effect of over 40% in size; also: potency is read from the fitted curve at half-maximal effect
# Procedure, shortened: (§3)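 Primary testing used CD133+ neurospheres from four GBM patients, seven concentrations, 48 h exposure and ATP-based viability; confirmation added three slower-growing patient lines.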
# astro = assay: as above; conditions: viability, ATP luminescence, 48 h; series mostly up to 45.9 µM
# Procedure, shortened: as §3
# NIH3T3 = assay: qHTS assay to identify novel small-molecules to repurpose for Merkel cell carcinoma treatment (AID 1296009); conditions: MCC and control cell lines, CellTiter-Glo viability, 72 h; at 44.8 µM (top of the series) unless noted; also: nearly all actives have a fitted effect of over 60% in size; also: potency is read from the fitted curve at half-maximal effect
# Procedure, shortened: as §1
# [2] = target: Nuclear receptor subfamily 1 group I member 2 (Rattus norvegicus) (UniProt Q9R1A7); assay: qHTS assay for small molecule activators of the rat pregnane X receptor (rPXR) signaling pathway (AID 651751; call rule not given here); conditions: rPXR reporter cells, luciferase (One-Glo), 24 h
# [3] = at 20 µM (top of the series), tumour line C
# [4] = at 21.2 µM (top of the series), tumour line B
# [5] = at 21.2 µM (top of the series), tumour line D
# [6] = at 21.3 µM (top of the series), tumour line A
# [7] = at 45.9 µM (top of the series), tumour line B
# [8] = at 45.9 µM (top of the series), tumour line D
# [9] = at 46 µM (top of the series), tumour line A
# [10] = at 46.1 µM (top of the series), tumour line C
# Nuclear receptor subfamily 1 group I member 2 (Rattus norvegicus), sequence (Q9R1A7 whole entry, looked up): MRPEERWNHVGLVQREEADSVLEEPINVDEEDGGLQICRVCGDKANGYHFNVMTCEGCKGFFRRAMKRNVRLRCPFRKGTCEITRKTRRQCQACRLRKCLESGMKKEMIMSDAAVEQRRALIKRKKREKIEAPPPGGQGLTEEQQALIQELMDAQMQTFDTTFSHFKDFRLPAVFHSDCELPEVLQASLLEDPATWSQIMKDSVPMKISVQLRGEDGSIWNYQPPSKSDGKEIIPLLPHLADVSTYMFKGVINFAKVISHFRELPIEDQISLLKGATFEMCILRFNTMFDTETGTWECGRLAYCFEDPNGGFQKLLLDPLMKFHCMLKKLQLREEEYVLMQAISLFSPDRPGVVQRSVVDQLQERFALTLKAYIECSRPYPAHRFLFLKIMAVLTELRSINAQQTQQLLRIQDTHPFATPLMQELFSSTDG
smiles,measurement,setting,value
Cc1c(N)c(=O)n(-c2ccccc2)n1C,Potency,MKL-2,inactive
same,Potency,UISO,inactive
same,Potency,WaGa,inactive
same,Potency,C33A,inactive
same,Potency,CAOV3,inactive
same,Potency,CASKI,inactive
same,Potency,Es-2,inactive
same,Potency,HeLa,inactive
same,Potency,Hek293T,inactive
same,Potency,JEG-3,inactive
same,Potency,OV90,inactive
same,Potency,PA-1,inactive
same,Potency,SKOV3,inactive
same,Potency,Tov-21-G,inactive
same,Potency,Tov112D,inactive
same,"activity, negative = cell killing",[1]; [3],-1.09%
same,"activity, negative = cell killing",[1]; [4],-6%
same,"activity, negative = cell killing",[1]; [5],-16.4%
same,"activity, negative = cell killing",[1]; [6],-17.4%
same,Potency,astro,inactive
CCCCCCCCCCCCCCCC(=O)OC(C)C,Potency,MKL-2,inactive
same,outcome,NIH3T3,inactive
same,Potency,UISO,inactive
same,Potency,WaGa,inactive
same,Potency,C33A,inactive
same,Potency,CASKI,inactive
same,Potency,Es-2,inactive
same,Potency,HeLa,inactive
same,Potency,Hek293T,inactive
same,Potency,JEG-3,inactive
same,Potency,OV90,inactive
same,Potency,PA-1,inactive
same,Potency,SKOV3,inactive
same,Potency,Tov-21-G,inactive
same,Potency,Tov112D,inactive
same,"activity, negative = cell killing",[1]; [7],-2.41%
same,"activity, negative = cell killing",[1]; [8],-2.14%
same,"activity, negative = cell killing",[1]; [9],-26.7%
same,"activity, negative = cell killing",[1]; [10],4.29%
same,Potency,astro,inactive
same,max response,[2],-0.444%
CCCC(=O)OC[C@@H](OC(=O)CCC)[C@@H](OC(=O)CCC)[C@H](Cn1c2nc(=O)[nH]c(=O)c-2nc2cc(C)c(C)cc21)OC(=O)CCC,Potency,MKL-2,3.35 µM (active)
same,outcome,NIH3T3,inactive
same,Potency,WaGa,4.22 µM (active)
same,Potency,C33A,inactive
same,Potency,CASKI,inactive
same,Potency,Es-2,inactive
same,Potency,HeLa,inactive
same,Potency,Hek293T,inactive
same,Potency,PA-1,inactive
same,Potency,SKOV3,inactive
same,Potency,Tov-21-G,inactive
same,Potency,Tov112D,inactive
same,"activity, negative = cell killing",[1]; [10],-29.1%
same,Potency,[1]; tumour line A,8.91 µM (active)
same,Potency,[1]; tumour line D,12.6 µM (active)
CCCCCCCCCCCCCCCCCC(=O)O,Potency,MKL-2,inactive
same,Potency,UISO,inactive
same,Potency,WaGa,inactive
same,Potency,C33A,inactive
same,Potency,CAOV3,inactive
same,Potency,CASKI,inactive
same,Potency,Es-2,inactive
same,Potency,HeLa,inactive
same,Potency,Hek293T,inactive
same,Potency,JEG-3,inactive
same,Potency,OV90,inactive
same,Potency,PA-1,inactive
same,Potency,SKOV3,inactive
same,Potency,Tov-21-G,inactive
same,Potency,Tov112D,inactive
same,"activity, negative = cell killing",[1]; [7],-6.65%
same,"activity, negative = cell killing",[1]; [8],-11.1%
same,"activity, negative = cell killing",[1]; [9],-19.5%
same,"activity, negative = cell killing",[1]; [10],-22.7%
same,Potency,astro,inactive
same,max response,[2],1.24% and 3.12% and 0.368%
CN(C)[C@@H]1C(=O)C(C(=O)NCN2CCCC2)=C(O)[C@@]2(O)C(=O)C3=C(O)c4c(O)cccc4[C@@](C)(O)C3C[C@@H]12 (stereo partly specified),Potency,MKL-2,inactive
same,Potency,UISO,inactive
same,Potency,WaGa,inactive
same,Potency,C33A,inactive
same,Potency,CAOV3,inactive
same,Potency,CASKI,inactive
same,Potency,Es-2,inactive
same,Potency,HeLa,inactive
same,Potency,Hek293T,inactive
same,Potency,JEG-3,inactive
same,Potency,OV90,inactive
same,Potency,PA-1,inactive
same,Potency,SKOV3,inactive
same,Potency,Tov-21-G,inactive
same,Potency,Tov112D,inactive
same,"activity, negative = cell killing",[1]; [3],-9.38%
same,"activity, negative = cell killing",[1]; [4],-5.39%
same,"activity, negative = cell killing",[1]; [5],11.2%
same,"activity, negative = cell killing",[1]; [6],-7.96%
same,"activity, negative = cell killing",[1]; [7],-10.2%
same,"activity, negative = cell killing",[1]; [8],-31.8%
same,"activity, negative = cell killing",[1]; [10],27.9%
CC(C(=O)O)c1ccc(C(=O)c2ccccc2)s1 (stereo unspecified),Potency,MKL-2,inactive
same,Potency,UISO,inactive
same,Potency,WaGa,inactive
same,Potency,C33A,inactive
same,Potency,CAOV3,inactive
same,Potency,CASKI,inactive
same,Potency,Es-2,inactive
same,Potency,HeLa,inactive
same,Potency,Hek293T,inactive
same,Potency,JEG-3,inactive
same,Potency,OV90,inactive
same,Potency,PA-1,inactive
same,Potency,Tov-21-G,inactive
same,Potency,Tov112D,inactive
same,"activity, negative = cell killing",[1]; [3],-11.8%
same,"activity, negative = cell killing",[1]; [4],-9.92%
same,"activity, negative = cell killing",[1]; [5],4.8%
